This is an account of results in PubChem BioAssay (NCI).

SMILES strings stand for the structures. Compounds without any hit were thinned out: in the full panel of roughly 83,000, 20% have a hit.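 For each line, cells grew in 96-well plates with the test compound present at a single concentration for 48 hours.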 A number with no mark means an inactive call. Calls of active or inactive are those of the source. Rule for the calls: active = growth percent below 10; inactive = the rest.

Some test systems named below: SR leukemia; RPMI-8226 leukemia; OVCAR-8 ovarian; OVCAR-5 ovarian; OVCAR-4 ovarian; SK-OV-3 ovarian; OVCAR-3 ovarian; HS 578T breast; NCI/ADR-RES ovarian; T-47D breast; BT-549 breast; MDA-MB-435 melanoma; SW-620 colon; MCF7 breast; HCT-116 colon; KM12 colon; HCC-2998 colon; IGROV1 ovarian.
What all share (experiment): NCI-60 one-dose screen, 48 h (100 = growth as untreated, 0 = no growth, -100 = all killed)
What all share (details): 10 µM unless noted

Consider `COc1ccc(-c2csc(NC(=O)CSc3nc(-c4ccccc4)cc(=O)[nH]3)n2)cc1`, for which the growth in the assay on SR leukemia was 61.1%; in the assay with RPMI-8226 leukemia, 41.8%; in the assay on OVCAR-8 ovarian it was 70.8%; in the assay on OVCAR-5 ovarian it was 94.3%; in the assay on OVCAR-4 ovarian, 54.2%; in the assay on SK-OV-3 ovarian, 91%. Moreover, the growth in the assay with OVCAR-3 ovarian is 72%; with HS 578T breast, 84.6%; in the assay with NCI/ADR-RES ovarian, 51.3%; in the assay on T-47D breast, 15.1%; in the assay on BT-549 breast, 8.89% (active); in the assay with MDA-MB-435 melanoma, 49.9%. Besides, the growth with SW-620 colon was 93.5%; with MCF7 breast, 50.7%; in the assay with HCT-116 colon, 35.8%; in the assay with KM12 colon it was 73.9%.

Turning to `CNC(=O)c1cc(Oc2ccc3nc(NC(C)=O)sc3c2)ccn1`, the growth with SR leukemia is 85.4%; in the assay on RPMI-8226 leukemia it was 93.8%; with OVCAR-8 ovarian, 99.9%; with OVCAR-5 ovarian, 103%; in the assay on OVCAR-4 ovarian it was 95.9%; with SK-OV-3 ovarian, 107%. Moreover, the growth with OVCAR-3 ovarian is 105%; with HS 578T breast, 107%; in the assay on NCI/ADR-RES ovarian, 98.1%; with T-47D breast, 90.7%; in the assay with BT-549 breast it was 96.9%; in the assay with MDA-MB-435 melanoma, 102%. Further, the growth was 112% with SW-620 colon; 98.9% in the assay on MCF7 breast; 89.2% in the assay on HCT-116 colon; 107% in the assay with HCC-2998 colon; 98.2% in the assay with KM12 colon.

Turning to `COc1ccc(C(=O)C2C(c3ccc(OC)cc3)CN(C)C23C(=O)Nc2ccccc23)cc1` (stereo not drawn), the growth with SR leukemia was 98%; in the assay with RPMI-8226 leukemia it was 88.6%; in the assay with OVCAR-8 ovarian it was 95.5%; in the assay with OVCAR-5 ovarian, 88.6%; in the assay with OVCAR-4 ovarian, 83.6%; in the assay with SK-OV-3 ovarian, 91.4%. Also, the growth in the assay with OVCAR-3 ovarian was 97.8%; with HS 578T breast, 93.2%; with NCI/ADR-RES ovarian it was 76.7%; in the assay with T-47D breast it was 85.8%; with BT-549 breast, 105%; in the assay with MDA-MB-435 melanoma it was 97.6%. Moreover, the growth with SW-620 colon is 95.2%; in the assay on MCF7 breast, 98.8%; with HCT-116 colon it was 84.4%; with HCC-2998 colon it was 88.4%; in the assay with KM12 colon, 93.9%.

Take `CN(CCOc1ccc(C#N)cc1)CCOc1ccc(C#N)cc1`: the growth was 49.6% with SR leukemia; 7.02% (active) in the assay on RPMI-8226 leukemia; 93.5% with OVCAR-8 ovarian; 79% in the assay on OVCAR-5 ovarian; 75% in the assay on OVCAR-4 ovarian; 46.8% with SK-OV-3 ovarian. The growth was 97.6% in the assay on OVCAR-3 ovarian; 49.2% in the assay with HS 578T breast; 67.1% with NCI/ADR-RES ovarian; 79.9% in the assay with T-47D breast; 91.3% in the assay on BT-549 breast; 86.3% in the assay with MDA-MB-435 melanoma. Besides, the growth in the assay with SW-620 colon was 57.8%; in the assay on MCF7 breast, 211%; in the assay with HCT-116 colon, 66.2%; in the assay with KM12 colon, 71.4%.

Turning to `CSc1nc2sc3c(c2c(=O)n1-c1ccc([N+](=O)[O-])cc1)CCCCC3`, the growth was 85.4% in the assay on SR leukemia; 99.4% in the assay with RPMI-8226 leukemia; 73% in the assay with OVCAR-8 ovarian; 87.8% with OVCAR-5 ovarian; 82.4% in the assay with OVCAR-4 ovarian; 69.5% in the assay on SK-OV-3 ovarian. The growth in the assay with OVCAR-3 ovarian is 103%; with HS 578T breast it was 82.3%; in the assay with NCI/ADR-RES ovarian, 89.6%; in the assay with T-47D breast, 89%; with BT-549 breast, 102%; in the assay with MDA-MB-435 melanoma it was 97%. For the same compound, the growth was 95.4% in the assay on SW-620 colon; 86.2% in the assay with MCF7 breast; 84.4% in the assay with HCT-116 colon; 104% in the assay with HCC-2998 colon; 101% in the assay with KM12 colon.

As to `C=CCc1c2c(c(OC)c3ccoc13)C(=O)/C(=C/c1ccccc1OC)O2`, the growth was 48% in the assay on SR leukemia; 29.2% in the assay on RPMI-8226 leukemia; 39.1% in the assay with OVCAR-8 ovarian; 114% in the assay with OVCAR-5 ovarian; 69.7% in the assay on OVCAR-4 ovarian; 79.6% in the assay with SK-OV-3 ovarian. Further, the growth was 40.6% in the assay with OVCAR-3 ovarian; 58.1% in the assay on HS 578T breast; 35.2% in the assay with NCI/ADR-RES ovarian; 59.8% with T-47D breast; 46.1% in the assay with BT-549 breast; 47.8% in the assay on MDA-MB-435 melanoma. Also, the growth is 47.2% in the assay on SW-620 colon, 32.6% in the assay on MCF7 breast, 21.4% in the assay with HCT-116 colon and 46.8% in the assay with KM12 colon.

Turning to `O=C1c2cccc(NCCN=Cc3cc(O)ccc3O)c2C(=O)c2c(NCCN=Cc3cc(O)ccc3O)cccc21`, the growth was 40.4% with SR leukemia; -60.1% (active) in the assay on RPMI-8226 leukemia; 7.56% (active) in the assay with OVCAR-8 ovarian; -28.1% (active) in the assay with OVCAR-5 ovarian; -47% (active) in the assay on OVCAR-4 ovarian; 73.4% with SK-OV-3 ovarian. Moreover, the growth was -48.8% (active) with OVCAR-3 ovarian; -37.6% (active) with HS 578T breast; 42.9% in the assay on NCI/ADR-RES ovarian; -2.29% (active) in the assay on T-47D breast; 41.7% in the assay with BT-549 breast; -5.74% (active) in the assay with MDA-MB-435 melanoma. Also, the growth is -68.7% (active) with SW-620 colon, -59.6% (active) in the assay on MCF7 breast, -17.3% (active) with HCT-116 colon and -71.3% (active) with KM12 colon.

With `O=C(Nc1ccc(-c2nc(N3CCOCC3)c3cccn3n2)cc1)Nc1cccnc1`, the growth with SR leukemia is 11%; in the assay on RPMI-8226 leukemia, -12% (active); in the assay with OVCAR-8 ovarian, 1.49% (active); with OVCAR-5 ovarian, 10.1%; in the assay with OVCAR-4 ovarian it was -10.7% (active); in the assay with SK-OV-3 ovarian it was -24.2% (active). Moreover, the growth with OVCAR-3 ovarian is 4.15% (active); in the assay on HS 578T breast, -32.3% (active); in the assay with NCI/ADR-RES ovarian, 0.693% (active); in the assay with T-47D breast, -24.8% (active); in the assay with BT-549 breast, -10.2% (active); with MDA-MB-435 melanoma, 3.87% (active). Also, the growth in the assay with SW-620 colon was 8.71% (active); in the assay on MCF7 breast it was 4.54% (active); in the assay on HCT-116 colon, 4.12% (active); in the assay on HCC-2998 colon, 12.9%; in the assay with KM12 colon, 9.01% (active).

For the compound `Cc1nc2sc(C(=O)Nc3cccc(Cl)c3C)c(N)c2cc1C(=O)c1ccccc1`, the growth is 19.8% in the assay with SR leukemia; 6.33% (active) in the assay with RPMI-8226 leukemia; 9.81% (active) with OVCAR-8 ovarian; 31.1% in the assay on OVCAR-5 ovarian; 63.3% with OVCAR-4 ovarian; 3.83% (active) in the assay with SK-OV-3 ovarian. Moreover, the growth in the assay with IGROV1 ovarian was 28.6%; in the assay with OVCAR-3 ovarian, -19.1% (active); in the assay with HS 578T breast, 12.2%; in the assay with NCI/ADR-RES ovarian it was 4.5% (active); in the assay on T-47D breast it was 36.8%; with BT-549 breast it was 7.58% (active). Besides, the growth in the assay with MDA-MB-435 melanoma was -37.4% (active); in the assay on SW-620 colon, 27%; in the assay on HCT-116 colon, 13.1%; in the assay with KM12 colon, 13%.
